“And” between values parts separate entries of the source, which are not always exact repeats. Identical values can stand only once. Results filed as inconclusive are left out. The source made the active and inactive calls. Unless noted, calls come from the whole dose curve; as a rule, active = well fitted curve in the direction sought with a large enough effect in the repeat runs; inconclusive = weak or mixed curves; inactive = no such curve, though single readings can be large; an effect the other way counts as inactive or inconclusive.
Columns and labels:
[1] = target: Peroxisome proliferator-activated receptor delta (Homo sapiens) (UniProt Q03181); experiment: qHTS assay to identify small molecule agonists of the peroxisome proliferator-activated receptor delta (PPARd) signaling pathway (AID 743212; calls by dose curve;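 note: HEK293H cells with PPARd UAS beta-lactamase reporter GeneBLAzer system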)
Method in brief: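 Beta-lactamase reporter read by fluorescence (LiveBLAzer B/G FRET, 2 h, room temperature). Test agents, in DMSO, incubated at 37 C with PPARd-bla HEK293H cells.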

[2] = target: Peroxisome proliferator-activated receptor delta (Homo sapiens) (UniProt Q03181); experiment: qHTS assay to identify small molecule antagonists of the peroxisome proliferator-activated receptor delta (PPARd) signaling pathway (AID 743215; active = well fitted inhibition curve with a large enough effect in the signal ratio in the repeat runs, not every such curve was filed as active; the % refers to the signal ratio;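 note: cells stimulated with agonist L165041 at 300 nM final during compound exposure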; note: potency is the fitted concentration of half-maximal effect)
Method in brief: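 Fluorescence from cleaved LiveBLAzer B/G FRET substrate (2 h, room temperature) reports PPARd-driven beta-lactamase in HEK293H UAS-bla cells. Cells had been treated 17 h at 37 C with compound plus 300 nM final L165041.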

[3] = target: Bile acid receptor (Homo sapiens) (UniProt Q96RI1); experiment: qHTS assay to identify small molecule agonists of the farnesoid-X-receptor (FXR) signaling pathway (AID 743220; active = well fitted activation curve with a large enough effect in the signal ratio in the repeat runs, not every such curve was filed as active; the % refers to the signal ratio; note: potency is the fitted concentration of half-maximal effect)
Method in brief: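 FXR-UAS-bla HEK 293T cells carrying a UAS-driven beta-lactamase reporter were plated for 5 h at 37C/5% CO2, then exposed to DMSO-dissolved Tox21 10K compounds for 16 h at 37C. A LiveBLAzer B/G FRET substrate was loaded for 2 h at room temperature before fluorescence reading.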

[4] = qHTS assay to identify small molecule antagonists of the farnesoid-X-receptor (FXR) signaling pathway - cell viability counter screen (AID 743221; active = well fitted cell-killing curve with a large enough effect in the repeat runs, not every such curve was filed as active; note: nearly all actives have a fitted effect of over 50% in size; note: potency is the fitted concentration of half-maximal effect)
Method in brief: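 Multiplexed counter screen: viability of FXR-bla HEK 293T cells under agonist stimulation by chenodeoxycholic acid (50 uM, final) and test compound for 16 h at 37 C, measured by CellTiter-Glo luminescence in the reporter wells.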

[5] = qHTS assay to identify small molecule agonists of the farnesoid-X-receptor (FXR) signaling pathway - cell viability counter screen (AID 743218); note: nearly all actives have a fitted effect of over 45% in size; note: potency is the fitted concentration of half-maximal effect
Method in brief: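 Readout: CellTiter-Glo luminescence, 30 min RT, multiplexed after the FXR-bla FRET reading. HEK 293T FXR-UAS-bla cells received compound 5 h post-plating and were incubated 16 h at 37 C.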

[6] = target: Vitamin D3 receptor (Homo sapiens) (UniProt P11473); experiment: qHTS assay to identify small molecule antagonists of the vitamin D receptor (VDR) signaling pathway (AID 743223; active = well fitted inhibition curve with a large enough effect in the signal ratio in the repeat runs, not every such curve was filed as active; the % refers to the signal ratio)
Method in brief: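 Cells carrying a VDR-driven beta-lactamase reporter (VDR-bla) were co-treated with compound and 3 nM final 1alpha,25-dihydroxyvitamin D3 for 16 h at 37C; reporter activity was measured as FRET substrate fluorescence after 2 h at room temperature.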

[7] = target: Bile acid receptor (Homo sapiens) (UniProt Q96RI1); experiment: qHTS assay to identify small molecule antagonists of the farnesoid-X-receptor (FXR) signaling pathway (AID 743217; active = well fitted inhibition curve with a large enough effect in the signal ratio in the repeat runs, not every such curve was filed as active; the % refers to the signal ratio; note: potency is the fitted concentration of half-maximal effect)
Method in brief: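 FRET fluorescence after 2 h room-temperature LiveBLAzer loading gives the readout. Prior step: FXR-bla HEK 293T cells, seeded and incubated 5 h, received test compounds plus 50 uM final CDCA for 16 h at 37 °C.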

[8] = target: Vitamin D3 receptor (Homo sapiens) (UniProt P11473); experiment: qHTS assay to identify small molecule agonists of the vitamin D receptor (VDR) signaling pathway (AID 743222; calls by dose curve)
Method in brief: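 Following 4 h attachment at 37C, VDR-bla cells (2,000 per well) received DMSO-dissolved compounds or controls. After 16 h incubation, LiveBLAzer B/G FRET substrate was added and fluorescence read 2 h later at room temperature.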

[9] = qHTS assay to identify small molecule agonists of the peroxisome proliferator-activated receptor delta (PPARd) signaling pathway - cell viability counter screen (AID 743211); note: nearly all actives have a fitted effect of over 55% in size; note: potency is the fitted concentration of half-maximal effect
Method in brief: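 Counter screen for cytotoxicity run in parallel with the PPARd reporter screen. Beta-lactamase reporter HEK293H cells exposed to compounds 17 h; ATP-based CellTiter-Glo luminescence quantified viability.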

[10] = qHTS assay to identify small molecule antagonists of the peroxisome proliferator-activated receptor delta (PPARd) signaling pathway - cell viability counter screen (AID 743213); note: nearly all actives have a fitted effect of over 50% in size; note: potency is the fitted concentration of half-maximal effect
Method in brief: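 PPARd-bla HEK293H cells (3000/well) got compound plus 300 nM L165041 agonist for 17 h at 37 C. Viability in the same wells came from CellTiter-Glo luminescence after 30 min at room temperature.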

Measured: Potency

Bile acid receptor (Homo sapiens), sequence (Q96RI1 whole entry, looked up): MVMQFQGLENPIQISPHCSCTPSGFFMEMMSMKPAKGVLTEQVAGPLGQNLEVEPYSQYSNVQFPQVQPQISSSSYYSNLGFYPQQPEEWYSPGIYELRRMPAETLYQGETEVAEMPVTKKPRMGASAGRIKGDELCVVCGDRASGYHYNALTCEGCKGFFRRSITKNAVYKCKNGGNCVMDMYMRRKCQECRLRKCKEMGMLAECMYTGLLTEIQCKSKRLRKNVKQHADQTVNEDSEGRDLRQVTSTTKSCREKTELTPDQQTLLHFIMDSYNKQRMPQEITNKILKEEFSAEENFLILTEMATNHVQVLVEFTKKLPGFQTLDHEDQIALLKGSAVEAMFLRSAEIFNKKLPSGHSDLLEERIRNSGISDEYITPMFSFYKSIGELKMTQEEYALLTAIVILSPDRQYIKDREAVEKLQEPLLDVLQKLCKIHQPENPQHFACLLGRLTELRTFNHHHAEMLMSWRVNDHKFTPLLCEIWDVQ
Vitamin D3 receptor (Homo sapiens), sequence (P11473 whole entry, looked up): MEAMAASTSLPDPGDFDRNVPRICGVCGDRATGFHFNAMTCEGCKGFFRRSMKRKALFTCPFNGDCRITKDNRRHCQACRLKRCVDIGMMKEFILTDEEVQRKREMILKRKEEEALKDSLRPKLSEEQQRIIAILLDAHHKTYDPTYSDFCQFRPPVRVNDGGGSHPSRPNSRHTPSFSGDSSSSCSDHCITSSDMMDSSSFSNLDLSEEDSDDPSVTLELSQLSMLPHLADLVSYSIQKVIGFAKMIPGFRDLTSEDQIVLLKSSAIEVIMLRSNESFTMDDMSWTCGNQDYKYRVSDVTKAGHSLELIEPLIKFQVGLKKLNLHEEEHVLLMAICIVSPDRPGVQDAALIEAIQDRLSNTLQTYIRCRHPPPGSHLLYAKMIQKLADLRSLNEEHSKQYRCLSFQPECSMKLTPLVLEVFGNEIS
Peroxisome proliferator-activated receptor delta (Homo sapiens), sequence (Q03181 whole entry, looked up): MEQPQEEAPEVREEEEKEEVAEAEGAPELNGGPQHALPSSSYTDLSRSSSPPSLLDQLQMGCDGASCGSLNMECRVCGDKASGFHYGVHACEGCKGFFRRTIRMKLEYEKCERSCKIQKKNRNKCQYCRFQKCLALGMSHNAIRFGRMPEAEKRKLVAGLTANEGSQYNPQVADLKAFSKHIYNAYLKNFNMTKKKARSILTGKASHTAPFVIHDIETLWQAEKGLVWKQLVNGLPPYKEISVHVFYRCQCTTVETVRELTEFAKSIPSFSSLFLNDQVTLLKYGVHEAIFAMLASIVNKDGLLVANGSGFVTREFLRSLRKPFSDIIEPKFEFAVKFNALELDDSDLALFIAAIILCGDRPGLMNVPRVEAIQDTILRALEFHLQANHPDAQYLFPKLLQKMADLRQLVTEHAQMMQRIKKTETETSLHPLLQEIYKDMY

CN1CCc2cc(Cl)c(O)cc2[C@H]2c3ccccc3CC[C@@H]21
inactive: [1] | [2] | [3] | [4]

O=S1(=O)OCC2C(CO1)C1(Cl)C(Cl)=C(Cl)C2(Cl)C1(Cl)Cl (stereo not given)
inactive: [2] | [3]

Nc1nc(N)c(N)c(N)n1
inactive: [5] | [4] | [6]

Clc1cc(Cl)c(-c2cc(Cl)c(Cl)cc2Cl)cc1Cl
inactive: [1] | [7] | [5] | [3] | [4] | [8] | [6]

Nc1c(Cl)c(Cl)c(Cl)c(Cl)c1Cl
inactive: [9] | [4]

CO/N=C(/C1=NOCCO1)c1ccccc1Oc1ncnc(Oc2ccccc2Cl)c1F
inactive: [1] | [4]

CCOP(=S)(OCC)Oc1cc(C)nc(N(CC)CC)n1
inactive: [10] | [2] | [7] | [3] | [8] | [6]

Cc1c([N+](=O)[O-])cc2c(c1[N+](=O)[O-])C(C)(C)CC2(C)C
inactive: [1] | [2] | [5] | [3] | [4] | [6]

O.O.O.O.O.O.O.O=S(=O)([O-])[O-].[Co+2]
inactive: [10] | [4]

CCO/N=C(\CC)C1=C(O)CC(c2c(C)cc(C)cc2C)CC1=O (stereo not given)
inactive: [9] | [3]

S=C=NCCc1ccccc1
inactive: [10] | [6]

Oc1ccc2[nH]cc(CCCCN3CC=C(c4ccccc4)CC3)c2c1
inactive: [7] | [4]

CC(C)N(C(=O)CCl)c1ccccc1
inactive: [4] | [8]
active: [9] 49 µM and 43.6 µM

Cc1ccccc1OP(=O)(Oc1ccccc1C)Oc1ccccc1C
inactive: [1] | [5] | [3] | [4] | [6]

O.O.O.O=C([O-])[C@H]([O-])[C@@H]([O-])C(=O)[O-].O=C([O-])[C@H]([O-])[C@@H]([O-])C(=O)[O-].[K+].[K+].[Sb+3].[Sb+3]
inactive: [10] | [5] | [3] | [4]
active: [2] 12.4 µM

N#Cc1c2ccccc2cc2ccccc12
inactive: [10] | [4]

N#Cc1c[nH]cc1-c1cccc2c1OC(F)(F)O2
inactive: [5] | [4] | [8]

O=C(N[C@@H]1N=C(c2ccccc2F)c2cccc3c2N(CC3)C1=O)c1cc2ccccc2[nH]1
inactive: [9] | [5] | [4] | [8] | [6]

CCC[CH2][Sn]([CH2]CCC)([O]C(C)=O)[O]C(C)=O
active: [2] 19.7 µM | [5] 11.1 µM | [4] 17.5 µM

CCCCC/C=C\C/C=C\C/C=C\C/C=C\CCCC(=O)NCC(=O)O
active: [5] 29.8 µM
inactive: [8]

CC(C)(C)c1ccc(OP(=O)(Oc2ccccc2)Oc2ccccc2)cc1
inactive: [5] | [3] | [8] | [6]
active: [2] 22 µM | [7] 24.7 µM

Cc1cc(C2CC2)nc(Nc2ccccc2)n1
inactive: [5] | [3] | [4] | [8]

CN
inactive: [9] | [5] | [4] | [8] | [6]

CC1=C2C[C@H]3[C@@H](CC=C4C[C@@H](O)CC[C@@]43C)[C@@H]2CC[C@]12O[C@@H]1C[C@H](C)CN[C@H]1[C@H]2C
inactive: [2] | [7] | [4] | [8] | [6]
active: [3] 10.7 µM

CN(C)c1ccc(N)cc1
inactive: [1] | [5] | [4] | [8]

COC(=O)N(OC)c1ccccc1COc1ccn(-c2ccc(Cl)cc2)n1
inactive: [5] | [3] | [4] | [8]

C#CCC1=C(C)C(OC(=O)C2C(C=C(C)C)C2(C)C)CC1=O (stereo not given)
inactive: [5] | [4] | [8]

ClC1=C(Cl)[C@]2(Cl)[C@@H]3[C@H]4C[C@H]([C@@H]5O[C@H]45)[C@@H]3[C@@]1(Cl)C2(Cl)Cl
inactive: [5] | [4] | [6]

C[C@]12Cc3cn[nH]c3C[C@@H]1CC[C@@H]1[C@@H]2CC[C@@]2(C)[C@H]1CC[C@]2(C)O
inactive: [3] | [8]
active: [10] 29.8 µM | [4] 33.5 µM

FC(F)C(F)(F)OCC(Cn1cncn1)c1ccc(Cl)cc1Cl (stereo not given)
inactive: [1] | [5] | [3] | [8] | [6]

CNN
inactive: [10] | [5] | [4]

Reference: PubChem BioAssay (Tox21)
